Measurements as given in PubChem BioAssay AID449762 (Southern Research Specialized Biocontainment Screening …, 2010).
About 1,900 (0.58%) of roughly 330,000 compounds were called active. Inconclusive results (about 4%) are left out. These entries were drawn from the full list. Entries with a potency or affinity are not part of this list. A number with no mark means an inactive call. Rule as the data show it: inconclusive = inhibition above about 70% without an active follow-up result; inactive = below that.

Experiment: M. tuberculosis growth inhibition, HTS (AID 449762);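 also: bacterial growth assessed after seven days of incubation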
Conditions: M. tuberculosis H37Rv growth inhibition, 7H9 media; at 25 µM; stronger effect = higher value

SMILES	inhibition [%]
Cc1cc(Cl)c(OCCCN(C)C)c(Br)c1	2.02
COc1cc2[nH]c3c(Cl)ncnc3c2cc1OC	-3.36
COc1ccc2c([N+](=O)[O-])c(Cl)[nH]c2c1	-1.29
CCOC(=O)C1=C(C)OC(N)=C(C#N)C1c1c(C)nn(-c2ccccc2)c1Cl (configuration not stated)	-3.55
Cc1ccc2c(c1)nnn2C1CCN(CC(=O)Nc2ccc(F)cc2)CC1	-1.73
Cc1ccc2c(c1)nnn2C1CCN(CC(=O)c2ccc(Cl)cc2)CC1	2.57
CCSC(=Nc1ccccc1)C1=C(O)COC1=O	3.26
NCC(c1ccc(Cl)cc1Cl)c1c[nH]c2ccccc12 (configuration not stated)	34.8
OC(CNCCc1c[nH]c2ccccc12)c1ccccc1 (configuration not stated)	-1.92
COC(=O)c1sc(N)c(C(=O)OC)c1COC(=O)C1CC(=O)N(Cc2ccco2)C1 (configuration not stated)	-7.71
CCOc1ccc(CCNS(=O)(=O)c2ccc3c(c2)NC(=O)CO3)cc1OCC	-0.19
CCOc1ccc(NCc2nc3ccccc3n2CCOc2ccccc2)cc1	33.8
c1ccc(NCc2nc3ccccc3n2CCOc2ccccc2)cc1	5.47
O=[N+]([O-])c1ccc(/C=N/Nc2nc(N3CCCCCC3)nc(N3CCCCCC3)n2)o1	-9.1
CCNc1nc(NCC)nc(N/N=C/c2ccccc2)n1	-2.44
CC(C)NS(=O)(=O)c1ccc(CCC(=O)N2CCC(C(N)=O)CC2)cc1	-7.28
Cc1ccccc1C(=O)Oc1cc(N)n(S(C)(=O)=O)n1	-5.9
NC(=O)CCCn1c(C(=O)c2ccc(Cl)cc2)c2ccc([N+](=O)[O-])cc2[n+]1[O-]	-3.8
NCCCn1c(C(=O)c2ccc(Cl)cc2)c2ccc(C(F)(F)F)cc2[n+]1[O-]	1.61
COc1ccc(CCN2CC(C(=O)NCc3ccco3)CC2=O)cc1OC (configuration not stated)	-1.89
CCN1CCN(c2ccc(S(=O)(=O)N3CCOCC3)cc2NC(=O)COc2ccc(F)cc2Cl)CC1	2.58
C[C@H](NC(N)=O)C(=O)Nc1ccc(OCc2ccccc2)cc1	2.2
C/C(=N\NC(=O)c1ccc(C)cc1C)c1ccc2c(c1)Nc1ccccc1S2	7.51
C/C(=N\NC(=O)c1ccccc1F)c1ccc2c(c1)Nc1ccccc1S2	-0.8
O=C1C=C(c2cccc3c2sc2ccccc23)C[C@@H](c2ccc(Cl)cc2)C1	-0.695

SMILES	inhibition [%]
CSc1ccc(/C=C/C(=O)Nc2ccccc2)cc1	10.6
CCCC(=O)Nc1ccc(C(N)=O)cc1	-1.73
Cc1nnc(SCC(=O)N2CCCCC2)s1	-0.73
CSc1nsc(SCC(=O)NC2CCCCC2)n1	66.1
COc1cc(OC)c(C(=O)OCC(=O)Nc2c(C)n(C)n(-c3ccccc3)c2=O)cc1OC	1.54
O=C1NC[C@H](c2ccccc2)N(CC2CCCCC2)C1=O	-2.23
C/C(=N\Nc1ccc([N+](=O)[O-])cc1)c1ccc(N)cc1	-12.2
C/C(=N\Nc1ccccc1)c1cccc(N)c1	-1.02
Cn1cnc(S(=O)(=O)N2CCN(c3ccc(Cl)cc3)CC2)c1	1.05
CC(C)COC(=O)Nc1ccccc1C(=O)N1CCOCC1	-0.44
Cc1ccc(N(Cc2cc3ccccc3[nH]c2=O)S(C)(=O)=O)cc1	-5.78
Cc1[nH]c2ccccc2c1C(C[N+](=O)[O-])c1cccc(O)c1 (configuration not stated)	0.72
O=c1[nH][nH]c(-c2ccccc2O)c1C(C[N+](=O)[O-])c1ccccc1 (configuration not stated)	25.6
O=C(N/N=C/c1ccco1)c1cc(-c2cccc(Br)c2)nc2ccccc12	5.09
CCNC(=S)/N=C(\N)Nc1nc(C)c2cc(C)ccc2n1	26.4
CCOc1ccc2nc(N/C(N)=N/C(=S)Nc3ccc(C)c(C)c3)nc(C)c2c1	39.5
Cc1cccc(NC(=S)/N=C(\N)Nc2nc(C)c3cc(C)ccc3n2)c1	8.71
CCOc1ccc2nc(N/C(N)=N/C(=S)Nc3ccc(OC)cc3)nc(C)c2c1	1.27
COc1ccc(N2CCN(C(=O)c3cc4cc(Cl)ccc4[nH]3)CC2)cc1	-7.94
COc1ccc(Cl)cc1NC(=O)CN1CCCCCC1	-5.19
Cc1ccc(S(=O)(=O)CC(=O)N2CCN(c3ccc(F)cc3)CC2)cc1	-10.4
O=c1c2ccccc2c(=O)n2n1Cc1ccccc1C2	0
CCC1CSC(Nc2ccc(C(=O)/C=C/c3ccc(Oc4ccccc4)cc3)cc2)=N1 (configuration not stated)	4.72
Cc1cccc(/C=C/C(=O)c2ccc(N3CCOCC3)cc2)c1	-1.54
Cc1ccc(N(CC(O)CN2C(=O)NC(C)(C)C2=O)S(=O)(=O)c2ccc([N+](=O)[O-])cc2)cc1 (configuration not stated)	0.97

SMILES	inhibition [%]
COC(=O)c1cc(C(=O)OC)[nH]n1	-0.31
COc1ccccc1NC(=O)N1CCCC1C(=O)NCc1ccccc1Cl (configuration not stated)	3.2
Cc1ccc(S(=O)(=O)/N=C(\CN2CCCCC2)N2CCOCC2)cc1	-3.15
Cc1ccc(S(=O)(=O)/N=C(\CN2CCOCC2)N2CCOCC2)cc1	2.72
CC(=O)c1c(C)[nH]c(C(=O)CSc2nc3ccccc3c(=O)n2CCCO)c1C	10.8
O=C(NC1CCOCC1)C1CCC(=O)N(Cc2ccc(Cl)cc2)C1 (configuration not stated)	-7.32
Cc1ccc(C(=O)C2CCOC(C)(C)C2)cc1 (configuration not stated)	-6.79
Cc1ccc(-c2csc(N3CCC[C@@H]3C(=O)NCCn3c(-c4ccncc4)nc4ccccc43)n2)cc1	58.4
Cc1ccc(-c2csc(NCCn3c(-c4ccncc4)nc4ccccc43)n2)cc1	-3.83
COc1cc2c(cc1OC)CN(C1CCC(C)CC1)CC2 (configuration not stated)	8.03
CC(C)N=C(NC#N)SCc1ccccc1F	-3.3
COc1ccc(CCNc2nc(C)nc3c2oc2ccccc23)cc1OC	2
CCNc1nc(C)nc2c1oc1ccccc12	2.03
COc1ccccc1NS(=O)(=O)c1cccc(C(=O)NN)c1	-5.02
COc1cc(NC(=O)Cc2ccc([N+](=O)[O-])cc2)c(C(=O)O)cc1OC	20.1
O=C(/C=C/c1cccnc1)c1ccccc1O	4.14
COc1cc(C(=O)/C=C/c2cccnc2)ccc1O	52.2
O=C(/C=C/c1cccnc1)c1ccc(O)cc1	2.21
CN(C)c1ccc(C(=O)/C=C/c2cccnc2)cc1	-3.39
Cc1ccc2nc(-c3ccc(NC(=O)CCS(=O)(=O)c4ccccc4)cc3)sc2c1	1.52
O=C(CN(Cc1ccco1)C(=O)CNS(=O)(=O)c1ccccc1)NCc1ccccc1	0.41
Cc1ccc(N2C(=O)C3C4C=CC(CNC(=S)Nc5ccc(Cl)cc5)(O4)C3C2=O)cc1 (configuration not stated)	0.99
Cc1ccc(NC(=O)Nc2ccc3c(c2)CCC3)c(C)c1	-10.3
Cc1ccc2[nH]c3nc(N/N=C/c4cccc(O)c4)nnc3c2c1	3.58
O=Nc1ccc(NOC(=O)c2ccccc2)cc1	14

SMILES	inhibition [%]
Cc1ccc(C(=O)ONc2ccc(N=NC(=O)c3ccccc3O)cc2)cc1	2.47
CCCn1c(C)cc(C(=O)CN2C(=O)c3cccc(N)c3C2=O)c1C	-10
Oc1ccc(Cl)cc1N=Nc1ccccc1	-8.24
COc1ccc(-c2[nH]ncc2N=Nc2ccccc2)cc1	8.09
CCOC(=O)c1[nH]c2ccccc2c1NC(=O)c1ccc(Br)o1	-1.61
CN(C)c1ccc(/C=C/c2cc[n+](C)cc2)cc1	7.78
CN(C)c1ccc(/C=C/c2cccc[n+]2[O-])cc1	1.21
Cc1cc(C(=O)OCC(=O)Nc2cccc(F)c2)c(C)n1C1CC1	0.41
CCN(CC)CCn1c(SCC(=O)Nc2ccc(F)cc2)nc2c(sc3ccccc32)c1=O	4.95
CCN(CC)CCn1c(SCC(=O)NCc2ccccc2)nc2c(sc3ccccc32)c1=O	6
COCCn1c(-c2ccccc2)cc(C(=O)O)c1C	6.01
COc1ccc(CNC(=O)Nc2ccc(C)c(C)c2)cc1	-5.48
CC(=O)NC(=S)Nc1ccc(NC(=O)COc2ccc(Cl)cc2Cl)cc1	0.45
CC(=O)Nc1ccc(NC(=O)COc2ccc(Cl)cc2Cl)cc1	-0.58
COC(=O)c1ccc(NC(=O)Cn2nc(SC)n(N)c2=S)cc1	-4.09
Cc1ccc(Sc2nc([N+](=O)[O-])nn2C)cc1	6.48
Cn1nc([N+](=O)[O-])nc1Sc1ccc(Cl)cc1	0.18
CC(=O)Nc1ccc(CN2CCN(CCc3ccccc3)C(CCO)C2)cc1 (configuration not stated)	-3.1
CCCCS/C(N)=N/N=C/c1ccccc1O	1.14
Cc1ccc(O)c(C=Nc2cc(C)ccc2O)c1	-4.69
COc1ccc(CCNc2nc(-c3ccc(O)cc3)cs2)cc1OC	3.36
C=CCCC(=O)N1CCCC(C(=O)c2cccc(OC)c2)C1 (configuration not stated)	5.01
